Consider 43 compounds from PubChem BioAssay AID1259415 (National Center for Advancing Translational Sciences (NCATS), 2018).

In all, about 410,000 compounds went through this assay and about 18,000 (4.4%) were called active. Another 7% or so got no clear call; they are omitted. The list comes from a sample in which actives are over-represented; it also holds similar structures and randomly drawn compounds. Unmarked numbers belong to inactive results. Cut-off read from the data, not from the text of the source: active = activity change below about -60%; inconclusive = no clear call, values can overlap the other calls; inactive = above about -39%.
% is set by controls: 0 for no effect and ±100 for the full control effect.

A short description of this experiment: qHTS Assay for inhibitors of the human cytomegalovirus (HCMV). To be noted: HFF cells, HCMV-luciferase reporter, 72 h; at 57.5 µM; active compounds read low. An outline of the steps:
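Cell-based, HFFs, 1000 cells/well, 16 h 37C; cpds in DMSO + HCMV-luc, MOI 1 PFU/cell; 72 h 37C; OneGlo luminescence after 5 min RT; norm. to buffer vs Salinomycin 10uM.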
(In qHTS, concentration-response curves come from the screen itself.)
Consider `COc1ccc(C(=O)c2c3ccc([N+](=O)[O-])cc3[n+]([O-])n2CCCN)cc1`, for which the activity change, negative = inhibition was -65.8% (active).

Take `Cc1c(CCNC(=O)c2ccc(C(F)(F)F)cc2)sc2nc(-c3ccc(F)cc3)nn12`: the activity change, negative = inhibition was 33.8%. For `CC(=O)Nc1ccc(NC(=O)c2cc3sccc3n2Cc2ccc(F)cc2)cc1` the value was -10%; for `CN(C)c1ccc(C(CNS(=O)(=O)c2cc(F)ccc2F)N2CCOCC2)cc1` (stereo not drawn), -0.38%; for `Cc1ccc(-n2c(SCC(=O)NCCC3=CCCCC3)nc3n[nH]c(C)c3c2=N)cc1Cl`, -93.6% (active).

In the case of `Cc1c(C(=O)Nc2cccc(Cl)c2)oc2ccc(S(=O)(=O)N3CCOCC3)cc12`, the activity change, negative = inhibition was 4.49%. For `O=C(Cn1c(=O)nc(-c2ccccc2)c2cc(Cl)ccc21)NCc1ccc(Cl)cc1` the value was 4.55%; for `O=C(O)CCc1cccnc1`, -25.2%. For `Cc1ccc(O)c(-c2cc(C(=O)NCc3ccccc3)[nH]n2)c1`, the activity change, negative = inhibition is 1.75%. For `Cc1c(Cl)cccc1NC(=O)c1noc2c1CCCC2` the value was -4.84%; for `Cc1cccc(N2CCN(C(=O)Cn3ncc4c5ccccc5n(C)c4c3=O)CC2C)c1` (stereo not drawn), 17.6%. Take `O=C(NC1CCCC1)C(c1ccco1)N(C(=O)c1csnn1)c1ccccc1` (stereo not drawn): the activity change, negative = inhibition is 13.9%. Next, `COC1=CC=C2[C@H]3Cc4ccc(OC)c5c4[C@@]2(CCN3C)C1O5` (stereo partly drawn): 23.5%; `Cc1ccc(NC(=O)Cn2nnc3sc4c(c3c2=O)CCC(C)C4)cc1` (stereo not drawn): -19.7%.

In the case of `Cc1cc(C)cc(NC(=O)Cn2c(=O)c3ccccc3n3nncc23)c1`, the activity change, negative = inhibition was 2.01%. For `CC(=O)c1ccc(OCC(=O)N(C)C2CCS(=O)(=O)C2)cc1` (stereo not drawn) the value was -17%. Next, `COc1ccc(C(C)(O)c2nc(-c3cc(F)cc(F)c3)cs2)cc1` (stereo not drawn): -96% (active). As to `CC1CN(C(=S)Nc2ccc(S(N)(=O)=O)cc2)CC(C)O1` (stereo not drawn), the activity change, negative = inhibition is 70.7%.

As for `N#C/C(=C/c1ccc(N2CCCCC2)o1)C(=O)NCCc1c[nH]c2ccccc12`, the activity change, negative = inhibition is -60.4% (active). Next, `O=C(NC1CCN(Cc2ccccc2)CC1)c1cc(Br)c(Br)[nH]1`: -22.7%; `c1ccc(CSCCc2ccncc2)cc1`: -24.8%; `Cc1n[nH]c(C)c1S(=O)(=O)N1CCCC(C(=O)NCC2COc3ccccc3O2)C1` (stereo not drawn): -37.1%. Turning to `CCC(=O)Nc1cccc(-c2nc3cc(C)ccc3o2)c1`, the activity change, negative = inhibition is 103%. Take `Cn1c(CN2CCOCC2)nc2cc(NC(=O)c3ccc(Cl)cc3)ccc21`: the activity change, negative = inhibition is -84.5% (active). Next, `O=C(Nc1ccccc1)N1CCC(C(=O)N2CCN(Cc3ccccc3)CC2)CC1`: 0%. Regarding `CC1=Nc2cc(C(=O)NCc3ccc(C)cc3)ccc2Sc2ccc(Cl)cc21`, the activity change, negative = inhibition was -34.6%. For `CCc1ccc(Nc2n[n+](-c3ccccc3)c(-c3cccc(Cl)c3Cl)s2)cc1`, the activity change, negative = inhibition is -69.1% (active). Take `Cc1nc(SCC(=O)NC2CCCCC2C)c(C#N)c(C)c1C` (stereo not drawn): the activity change, negative = inhibition was -103% (active).

Turning to `O=C(C1CC1)N1N=C(c2ccc(Br)cc2)CC1(O)C(F)(F)F` (stereo not drawn), the activity change, negative = inhibition was 10%. In the case of `O=c1c2cccnc2n(Cc2cccc(F)c2)c(=O)n1Cc1ccccc1Cl`, the activity change, negative = inhibition is -4.52%. For `Brc1ccc2ncnc(NCc3cccnc3)c2c1` the value was -65.9% (active); for `Cc1ccc(NC(=O)N2c3ccccc3SC2c2ccco2)c(C)c1` (stereo not drawn), -32.4%; for `CCN1CCC(N(Cc2ccc(F)cc2)C(=O)Nc2cc(C)ccc2C)CC1`, -23.7%. Consider `CC1CC(C)CN(C/C=C/c2ccccc2[N+](=O)[O-])C1` (stereo not drawn), for which the activity change, negative = inhibition is 71.9%.

For `CCCNC(=O)CCC(=O)N1Cc2ccccc2Oc2ncccc21`, the activity change, negative = inhibition is 2.27%. For `Cc1nonc1C1CCCN1Cc1nc(-c2ccc(F)cc2F)oc1C` (stereo not drawn), the activity change, negative = inhibition was -69.4% (active). Next, `Cc1ccc(OCC(=O)N2CCN(C(=O)c3cccnc3)CC2)cc1`: -12.6%; `Cc1ccc(C(=O)Nc2nnc(C3=COCCO3)o2)cc1C`: -0.804%. With `COc1ccccc1CNS(=O)(=O)c1ccc2c(c1)NC(=O)CS2`, the activity change, negative = inhibition was -16.2%. Next, `Cc1cccc(CN2CCN(C3CN(Cc4cn(Cc5cc(C)cc(C)c5)nn4)S(=O)(=O)C3)CC2)c1` (stereo not drawn): -101% (active); `CC(C)NC(=O)C1CCC(Cn2c(=O)c3sccc3n(Cc3ccc(F)cc3)c2=O)CC1` (stereo not drawn): 23.5%; `O=C(OCC(O)C(O)COC(=O)c1ccccc1)c1ccccc1` (stereo not drawn): 4.04%. For `Cc1sc2ncnc(N3CCC(C(=O)Nc4ccc(F)cc4Cl)CC3)c2c1C`, the activity change, negative = inhibition is -21.6%.
